IMPase Li inh: cell-permeable IMPase inhibitors with lithium potentiation; CHO-M1 cells, IP1 TR-FRET (IP-One), carbachol + lithium; Potency, µM (top dose mostly 59.4 µM), without a hit: at the top dose activity, negative = IMPase inhibition, usual class: inhibitors; 210,000 compounds, 0.35% hits; AID 1457;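 note: IP1 builds up when IMPase is blocked and the TR-FRET signal falls; potency is the fitted concentration of half-maximal effect; plate controls were basal vehicle for no effect and high inhibitor control for full effect; nearly all actives have a fitted effect of over 50% in size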
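Steps: plate 2000 CHO-M1 cells per well and culture 16–30 h; add compound and lithium; incubate 30 min, 37C; add d2-IP1 tracer and Eu cryptate anti-IP1 antibody in lysis buffer; read after 10 min at room temperature.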
IMPase inh: membrane-permeable compound that blocks inositol monophosphatase; inhibition (IP1 accumulation), % at 46.1 µM; P97697; 120,000 tested, under 10 active; CHO-M1 cells, IP1 accumulation, HTRF TR-FRET ratio; active = well fitted curve in the direction sought with a large enough effect in the signal ratio, not every such curve was filed as active; inconclusive = small, poorly fitted or top-dose-only effect, or a change in a side signal; inactive = no such curve, though single readings can be large or run the other way; the % refers to the signal ratio;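 note: cells stimulated with carbachol in lithium chloride buffer; plate controls were DMSO basal wells for no effect and reference inhibitor wells for full effect; higher means more IMPase inhibition seen as more IP1 and lower FRET ratio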
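Carbachol-driven Gq signalling in CHO-M1 cells (2000/well) generates IP1. Compounds that block IMPase raise IP1 and so reduce the FRET signal from Eu-anti-IP1 and d2-IP1 after a 10 min room-temperature lysis.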
ALDH1A1 inh: ALDH1A1 (human) enzyme inhibition; P00352; Purified ALDH1A1, NADH fluorescence, propionaldehyde substrate; Potency, µM (doses to about 75.3 µM), inactives show top-dose activity, negative = inhibition, most hits filed as inhibitors; 220,000 compounds, 7.3% hits; active = well fitted inhibition curve with a large enough effect, not every such curve was filed as active; inconclusive = small, poorly fitted or top-dose-only effect, or another doubt; inactive = no such curve, though single readings can be large or run the other way;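 note: potency is the fitted concentration of half-maximal effect; plate controls were no enzyme wells and a reference inhibitor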
ALOX12 inhib: inhibitors of human 12-lipoxygenase (ALOX12) | P18054 | purified 12-hLO, xylenol orange hydroperoxide absorbance | Potency, µM (top dose mostly 57.1 µM), inactives show top-dose activity change, negative = inhibition, usual class: inhibitors | 150,000 compounds, 0.12% hits | AID 1452; note: potency is the fitted concentration of half-maximal effect; nearly all actives have a fitted effect of over 55% in size
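Xylenol orange chromogenic assay: hydroperoxide from 12hLO oxidises Fe(II), giving red-shifted Fe(III)-XO absorbance. Conditions: 150 nM enzyme, 40 uM arachidonic acid, 25 mM Hepes pH 7.0, 0.01% Triton X-100, 30 min, room temperature.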
NPSR antagonist: neuropeptide S receptor (human) antagonism, cAMP. Q6W5P4. 220,000 compounds, 1% hits. CHO-NPSR cells, cAMP TR-FRET, antagonist mode. Potency, µM (top dose mostly 38.3 µM), for the others: top-dose activity change, negative = inhibition, usual class: inhibitors; note: potency is the fitted concentration of half-maximal effect; nearly all actives have a fitted effect of over 50% in size
Target sequence (Q6W5P4 whole entry, looked up): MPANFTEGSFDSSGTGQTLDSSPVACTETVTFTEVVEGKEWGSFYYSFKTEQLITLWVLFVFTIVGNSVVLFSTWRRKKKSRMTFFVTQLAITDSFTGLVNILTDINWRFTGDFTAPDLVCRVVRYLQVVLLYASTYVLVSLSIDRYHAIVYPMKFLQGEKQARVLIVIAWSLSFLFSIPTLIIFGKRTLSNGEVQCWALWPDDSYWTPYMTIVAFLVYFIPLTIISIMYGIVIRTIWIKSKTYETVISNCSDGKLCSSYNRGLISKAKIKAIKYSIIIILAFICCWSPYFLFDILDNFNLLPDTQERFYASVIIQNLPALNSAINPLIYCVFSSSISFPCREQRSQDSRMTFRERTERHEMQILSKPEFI
HPGD inh: blocks human HPGD enzyme activity | P15428 | AID 894 | purified HPGD, NADH fluorescence kinetic, PGE2 substrate | Potency, µM, without a hit: at the top dose activity change, negative = inhibition, most hits filed as inhibitors | 150,000 compounds, 4.3% hits; active = well fitted inhibition curve with a large enough effect, not every such curve was filed as active; inconclusive = small, poorly fitted or top-dose-only effect, or another doubt; inactive = no such curve, though single readings can be large or run the other way; note: potency is the fitted concentration of half-maximal effect
Target sequence (P15428 whole entry, looked up): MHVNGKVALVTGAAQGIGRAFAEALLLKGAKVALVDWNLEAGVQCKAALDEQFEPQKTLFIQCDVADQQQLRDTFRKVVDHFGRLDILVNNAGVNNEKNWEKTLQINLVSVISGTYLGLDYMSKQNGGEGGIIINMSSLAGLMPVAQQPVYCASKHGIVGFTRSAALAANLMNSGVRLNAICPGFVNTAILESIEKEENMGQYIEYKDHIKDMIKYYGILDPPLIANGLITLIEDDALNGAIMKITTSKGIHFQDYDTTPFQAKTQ
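NADH formation kinetics: reaction with 30 uM PGE2 and 1 mM NAD+ (final), 20 nM enzyme, Tris-HCl pH 8 with Tween 20, after 15 min compound preincubation at room temperature. Fluorescence change, last versus first of five reads.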
The depositor's hits bear a star; ? = inconclusive; / = no result given; ! = a repeat was not active; [ ] = another dose, or the depositor's remark. Most compounds without a hit are left out; they make up all but 8.9% or so of the library. Unless noted, calls come from the whole dose curve; as a rule, active = well fitted curve in the direction sought with a large enough effect; inconclusive = small, poorly fitted or top-dose-only effect, or another doubt; inactive = no such curve, though single readings can be large; an effect the other way counts as inactive or inconclusive. Unless noted, % is set by controls: 0 for no effect and ±100 for the full control effect.

SMILES	IMPase Li inh	IMPase inh	ALDH1A1 inh	ALOX12 inhib	NPSR antagonist	HPGD inh
Cc1ccc(NC2c3ncccc3C(=O)N2Cc2cccs2)cc1C (centres undefined)	-2%	/	?	/	3%	/
CC(=O)CSc1nnc2c3ccccc3nc(C(C)(C)C)n12	19%	/	3.5µM*	/	-14%	/
COc1ccc(C2C3=C(CC(C)(C)CC3=O)OC(N)=C2[N+](=O)[O-])cc1 (centres undefined)	3%	/	19µM*	1%	3%	-12%
COc1ccc(N2CCN(C(=O)c3ccc(NS(=O)(=O)c4ccc(F)cc4)cc3)CC2)cc1	28%[38.3 µM]	9	1%	-11%	-22%[46.1 µM]	-11%
Cc1csc(NC(=O)c2cc3c(s2)CCC3)n1	-2%[38.3 µM]	6	?	-18%	6%[46.1 µM]	7.9µM*
CCN1CCN(C(=O)CN(Cc2ccccc2)S(C)(=O)=O)CC1	3%[38.3 µM]	6	?	2%	-7%[46.1 µM]	-2%
CC(C)NC(=O)Cn1c(SCC(=O)c2ccc(F)cc2)nc2ccccc21	8%	-1	?	2%	0%[46.1 µM]	-1%
CCCn1c(=O)c2ccccc2n2c(SCN3C(=O)c4ccccc4C3=O)nnc12	26%[38.3 µM]	4	-7%	1%	-3%[46.1 µM]	-9%
O=[N+]([O-])c1cccc(C(=Nc2ccccc2)NO)c1	10%	-3	-14%	-2%	1%	-13%
C=CCN1C(=O)/C(=C2/Sc3ccc(OC)cc3N2C)SC1=Nc1ccc(OC)cc1	-2%	/	7%	/	-6%	/
CCO/C(C)=N/n1c2nc3ccccc3nc2c2c(=O)n(CC(C)C)c(C)nc21	-17%[38.3 µM]	0	25µM*	8%	-10%[46.1 µM]	-15%
O=C(NCc1cccs1)C(=O)NCC1OCCCN1S(=O)(=O)c1cccs1 (centres undefined)	1%	/	14µM*	/	4%	/
COc1ccc(-n2nnnc2SCC(=O)NCCc2ccccc2)cc1OC	6%	/	-15%	/	12%	/
O=c1[nH]c(S)c(/C=C2\C=Nc3ccccc32)s1	/	/	25µM*	/	56%	/
O=C(CSCc1c(Cl)cccc1Cl)NCC1CCCO1 (centres undefined)	-9%[38.3 µM]	1	?	-5%	-2%[46.1 µM]	5µM*
COc1ccc(NC(=O)CC2C(=O)N(c3ccc(Cl)cc3)C(=S)N2CCc2ccccn2)cc1 (centres undefined)	8%	9	16µM*	-10%	?	-19%
C#CCNC(=O)C1=C[C@H](c2cn(C(C)=O)c3ccccc23)[C@@H](CCCO)[C@H](OCC)O1	3%	/	-5%	/	1%	/
O=C(CNc1ccc(F)cc1)c1ccccc1	5%	/	13µM*	/	-1%	/
CC(=O)Nc1ccc(C(=O)Nc2nc(-c3cccnc3)cs2)cc1	2%	/	10µM*	/	6%	/
Cc1ccc(-c2nc3cnccn3c2Nc2ccc3c(c2)OCCO3)o1	43%[38.3 µM]	15	13µM*	-4%	-20%[46.1 µM]	-23%
CCCCCn1c(=O)c2ccccc2n2c(CCl)nnc12	3%	/	25µM*	/	-42%	/
O=C(O)c1ccc(N=Cc2nc(-c3ccco3)oc2O)cc1	26%	/	15%	/	-17%	/
CC(C)Oc1ccccc1OCCN(C)C	-1%	/	?	-8%	5%	-13%
O=C(O)CCCNc1cc(N2CCC3(CC2)OCCO3)c2noc3c2c1C(=O)c1ccccc1-3	109%[38.3 µM]	?	?	-20%	10µM*	-30%
COc1ccc(N(CC(=O)NN=C2CCCCCCC2)S(=O)(=O)c2ccccc2)cc1Cl	28%[38.3 µM]	4	?	1%	-19%[46.1 µM]	-12%
SMILES	IMPase Li inh	IMPase inh	ALDH1A1 inh	ALOX12 inhib	NPSR antagonist	HPGD inh
O=C(O)Cn1cc(/C=C/[N+](=O)[O-])c2ccccc21	1%	/	-11%	/	-48%	/
O=C(c1cccc(-c2nnc(-c3ccccc3)o2)c1)N1CCCCC1	-4%[38.3 µM]	3	?	3%	-19%[46.1 µM]	7.9µM*
O=C(O)c1cc(N/N=C/c2ccc(N3CCOCC3)s2)ccc1Cl	28%	/	2.8µM*	-6%	-5%	?
CCOC(=O)c1c(NC(=O)CC2SC(N)=NC2=O)sc2c1CCC(C)C2 (centres undefined)	11%	/	16µM*	-3%	1%	-24%
CCCS(=O)(=O)N1CCN(Cc2ccccc2[N+](=O)[O-])CC1	1%	/	8.9µM*	/	3%	/
CNS(=O)(=O)c1cccc(C(=O)OCc2cc(C(C)=O)ccc2OC)c1	11%	/	?	/	-11%	/
O=C(NCc1ccc(Cl)cc1)c1ccc(Br)o1	-3%	1	13µM*!	-4%[0.00818 µM]	12%[46.1 µM]	35µM*
COC(CNS(=O)(=O)c1cccc2nonc12)OC	-1%	/	?	/	10%	/
O=C1c2ccccc2CC1Sc1nnc(-c2ccncc2)o1 (centres undefined)	16%[38.3 µM]	13	1µM*	-4%	-6%[46.1 µM]	?
O=C(OCC(=O)N1CCN(C(=O)c2ccco2)CC1)c1ccccc1O	20%[38.3 µM]	0	-1%	3%	0%[46.1 µM]	-6%
CCc1ccccc1-n1nnnc1-c1cnccc1C(F)(F)F	/	/	18µM*	/	0%	/
Cc1ccccc1Nc1nc(N)nc(CSc2nncn2C)n1	3%	/	-4%	/	7%	/
Cc1cc(N=CC2=C(O)CC(C)(C)CC2=O)no1	6%[38.3 µM]	7	-7%	-4%	9%[46.1 µM]	-1%
Cc1nc([N+](=O)[O-])c(N2CCOCC2)n1Cc1ccccc1	/	/	/	/	9%	/
O=C(Cn1cnc2ccccc2c1=O)OCCCCN1C(=O)c2ccccc2C1=O	9%[38.3 µM]	9	-1%	-9%	?	-8%
Cc1cccn2cc(-c3cccc(NS(=O)(=O)c4ccc(Cl)c(Cl)c4)c3)nc12	/	-1	/	/	/	/
COc1ccccc1-n1c(SCC(=O)NCc2ccc3c(c2)OCO3)nc2cc([N+](=O)[O-])ccc21	14%	/	1.1µM*	-19%	-56%	-18%
O=C(NC(=S)Nc1ccc(Cl)cn1)c1cccs1	8%[38.3 µM]	-8	?	-2%	-14%[46.1 µM]	-22%
Nc1cc(OC(=O)c2ccco2)nn1S(=O)(=O)c1ccc(F)cc1	/	-4	14µM*	-6%	15%[46.1 µM]	/
COc1cc(OC)c2ccc(=O)oc2c1C(CC(=O)N1CCCC1)c1ccc(N(C)C)cc1 (centres undefined)	/	/	/	/	-13%	/
CCCCCCCN1N=C(C)C(C(=O)c2ccccc2)C1=O (centres undefined)	13%[38.3 µM]	-4	-4%	-19%	?	0%
CCc1ccc(N(C(=O)c2csnn2)C(C(=O)NC(C)(C)C)c2cccnc2)cc1 (centres undefined)	11%	/	13µM*	/	6%	/
COc1cc(OC)c(OC)cc1CNC1CCCCCC1	35%[38.3 µM]	9	-14%	-4%	14%[46.1 µM]	-9%
COC(=O)c1sc(NC(=O)c2c(F)cccc2F)c(C#N)c1C	-2%	/	-1%	/	29%	/
Cc1ccc(N2C(=O)CC(SCC(=O)Nc3ccc(S(N)(=O)=O)cc3)C2=O)cc1 (centres undefined)	-5%	/	14µM*	/	24%	/
